From PubChem
Sampled rows, rich in hits. Any-hit rate of the full collection: about 14%.
Sm TGR block: qHTS Assay for the Inhibitors of Schistosoma Mansoni Peroxiredoxins. Schistosoma mansoni thioredoxin glutathione reductase (TGR), Q962Y6. purified TGR, DTNB reduction, TNB absorbance 405 nm. Potency, µM (titrated, usually from 114 µM), without a hit: at the highest dose activity change, negative = inhibition, actives largely listed as inhibitors. 3% of 360,000 active; also: potency is read from the fitted curve at half-maximal effect; nearly all actives have a fitted effect of over 60% in size
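Kinetic colorimetric format: TGR-catalysed, NADPH-driven DTNB reduction monitored via TNB absorbance. Enzyme dispensed at 20 nM; compound exposure 15 min at room temperature before reaction start.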
HCMV inh: qHTS Assay for inhibitors of the human cytomegalovirus (HCMV). HFF cells, HCMV-luciferase reporter, 72 h; stronger effect = lower value. AID 1259415, 2018. activity change, negative = inhibition, % at 57.5 µM. 4.5% of 410,000 active; in the data active = activity change below about -60%; inconclusive = no clear call, values can overlap the other calls; inactive = above about -39%
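Cell-based, HFFs, 1000 cells/well, 16 h 37C; cpds in DMSO + HCMV-luc, MOI 1 PFU/cell; 72 h 37C; OneGlo luminescence after 5 min RT; norm. to buffer vs Salinomycin 10uM.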
Pf growth 96h: Primary qHTS for delayed death inhibitors of the malarial parasite plastid, 96 hour incubation. Potency, µM (highest dose often 28.7 µM), without a hit: top-dose activity change, negative = inhibition, most hits filed as inhibitors. AID 504834, 2011. P. falciparum luciferase reporter growth, 96 h. 6.9% of 320,000 active; also: potency is read from the fitted curve at half-maximal effect
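Readout is luminescence from an integrated firefly luciferase in P. falciparum. Red cells, 2% hematocrit and 0.05% parasitemia final, were cultured with compound through two parasite generations (96 hours) at 37 C, 5% CO2.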
FBPA Giardia inh: qHTS Assay for Inhibitors of Fructose-1,6-bisphosphate Aldolase from Giardia Lamblia | A8B2U2 | purified Giardia FBPA | Potency, µM (highest dose often 59.6 µM), for inactives: top-dose activity, negative = inhibition, usual class: inhibitors | 0.71% of 290,000 active | AID 2451, 2010; also: potency is read from the fitted curve at half-maximal effect; nearly all actives have a fitted effect of over 55% in size
Target sequence (A8B2U2 whole entry, looked up): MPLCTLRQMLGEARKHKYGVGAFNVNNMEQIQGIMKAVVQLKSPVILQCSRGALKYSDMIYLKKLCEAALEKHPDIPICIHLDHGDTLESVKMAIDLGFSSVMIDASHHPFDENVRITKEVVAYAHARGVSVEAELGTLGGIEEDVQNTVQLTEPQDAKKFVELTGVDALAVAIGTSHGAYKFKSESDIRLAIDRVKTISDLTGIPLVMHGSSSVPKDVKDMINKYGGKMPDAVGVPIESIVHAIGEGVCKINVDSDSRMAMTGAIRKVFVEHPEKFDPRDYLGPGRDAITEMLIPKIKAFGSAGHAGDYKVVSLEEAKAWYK
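40 nM FBPA preincubated 10 min at RT with compound (up to 57.5 uM final), then substrate plus GAPDH/TPI/NAD/arsenate coupling and diaphorase/resazurin added. Fluorescence read after 20 min at RT, 525/598 nm.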
Pf growth 48h: Primary qHTS for delayed death inhibitors of the malarial parasite plastid, 48 hour incubation | P. falciparum luciferase growth in erythrocytes, 48 h | Potency, µM (top dose mostly 28.7 µM), for inactives: top-dose activity change, negative = inhibition, hits mostly inhibitors | 5.9% of 310,000 active; also: potency is read from the fitted curve at half-maximal effect
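Here the parasites carry a stable luciferase gene and grow inside erythrocytes in Albumax-based RPMI medium with compound for one erythrocytic cycle. Activity is scored as loss of luminescent signal.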
An asterisk follows results filed as active; u = inconclusive; x = no result given; [ ] = another dose, or the depositor's remark. Unless noted, calls follow the shape of the dose curve; as a rule, active = well fitted curve in the direction sought with a large enough effect; inconclusive = small, poorly fitted or top-dose-only effect, or another doubt; inactive = no such curve, though single readings can be large; an effect the other way counts as inactive or inconclusive. % is scaled to controls: 0 for no effect and ±100 for the full control effect.

SMILES | Sm TGR block | HCMV inh | Pf growth 96h | FBPA Giardia inh | Pf growth 48h
CCN1C(=O)C(=Cc2ccc(N3CCOCC3)o2)C(=O)N(CC)C1=S | -25% | 24 | 0% | 3% | 1%
CC(C)c1cccc(C2=CC(=O)C[C@H](c3ccc(F)cc3)C2)c1 | 7% | u | 2.3µM* | x | 1.7µM*
CC1CCN(C(=O)/C(=C\c2cccs2)NC(=O)c2ccccc2)CC1 | 4µM* | 18 | 15% | -11% | 39%
CCn1c(SCc2nc3ccccc3[nH]2)nnc1-c1cccs1 | 4% | u | -27% | u | 0%
CC(=O)Nc1ccc(NC(=O)CSc2nnc(-c3cccs3)n2C)cc1 | -6% | 11 | 13% | x | 7%
Cc1ncc(CN2CCN(C(C)C)C(CCO)C2)s1 (centres undefined) | 0% | 26 | -24% | 1% | 30%
COc1ccc(CCc2nnc(CCC(=O)NCc3ccc4ncccc4c3)o2)cc1 | 3% | -1 | -21% | 1% | -1%
COc1ccc(-n2c(SCC(=O)Nc3ccc(C(N)=O)cc3)nc3c([nH]c4ccccc43)c2=O)cc1OC | 16% | 53 | 12µM* | 3% | u
CS(=O)(=O)c1ccc2nc(NC(=O)CCNC(=O)c3ccccc3Cl)sc2c1 | 1% | 6 | -104% | x | 10µM*
CCOC(=O)C1=C(C)Nc2ccccc2N=C1NC(=O)C(CC)c1ccccc1 (centres undefined) | -3% | -12 | 4% | 1% | -22%
c1cn2c(NC3CCCCC3)c(-c3ccc(SC4CCCCC4)cc3)nc2cn1 | -2% | -23 | u | x | 3.7µM*
O=C(O)CCCN1C(=O)/C(=C/C=C/c2ccco2)SC1=S | 1.8µM* | u | 8% | 13% | -2%
COC(=O)[C@@]1(Cc2ccc(OC)cc2)[C@H]2c3cc(C(=O)N4CCCC4)n(CCO)c3C[C@H]2CN1C(=O)c1ccccc1 | -26% | -13 | 4.7µM* | -8% | u
COc1ccc(Br)cc1S(=O)(=O)N1CC(C)OC(C)C1 (centres undefined) | 2% | 35 | -2% | 6% | -21%
O=C(Oc1c(Cl)cc(Cl)c2ccccc12)N1CCCCC1 | 4% | -24 | 12µM* | 3% | x
Cc1cc(S(=O)(=O)N(Cc2ccc(C(C)(C)C)cc2)Cc2cccs2)ccc1-n1cnnn1 | -26% | 6 | u | -9% | u
C[C@@H](CNC1CCCCC1)OC(=O)c1ccccc1 | x | x | 2.6µM* | 1%[21.7 µM] | 2µM*
CC(=O)c1ccc(S(=O)(=O)Nc2cccc(-n3cnnn3)c2)cc1 | -4% | 35 | 28% | -2% | 1%
COc1ccc(N(CC(=O)N/N=C/c2ccco2)S(=O)(=O)c2ccccc2)cc1 | 28µM* | -22 | 1% | 8% | -2%
COc1ccc(S(=O)(=O)c2c(SC)nn(CC(=O)Nc3cccc(C)c3C)c2N)cc1 | 10% | -1 | x | x | x
O=C(CSc1nnc(NC(=O)c2ccccc2F)s1)NCc1ccco1 | -17% | -32 | 174% | x | 118%
CCn1c(SCc2ccc(C(=O)Nc3nccs3)cc2)nnc1-c1ccc(N)cc1 | 4% | -17 | x | 0% | 10µM*
CC(C)(C)c1ccc(Oc2ccc(N)cn2)cc1 | 13µM* | -72* | u | -5% | -20%
CC(=O)NCCCc1nc2ccccc2n1Cc1ccccc1F | 5% | 0 | -7% | 4% | 5%
COC(=O)[C@@]1(Cc2ccc(F)cc2)[C@H]2c3cc(C(=O)N4CCCC4)n(CCO)c3C[C@H]2CN1C(=O)c1ccccc1 | -29% | -18 | 6.6µM* | 0% | 3.7µM*
SMILES | Sm TGR block | HCMV inh | Pf growth 96h | FBPA Giardia inh | Pf growth 48h
COc1ccc(C(=O)Nc2ccc3nc(SCC(=O)N(C)c4ccccc4)sc3c2)cc1 | 16% | -74* | x | x | x
COc1ccc2cc(C(=O)Nc3ccc(Cl)cc3)sc(=O)c2c1OC | 1% | -7 | 33% | -2% | -4%
CC(C)Cc1nc2ccc(N)cc2[nH]1 | 9% | 45 | 13% | u | u
O=C(O)c1ccc(N/N=C/C2=C(N3CCOCC3)C(=C\c3ccccc3)/CC2)cc1 | 18µM* | 0 | 33% | -6% | u
NC(=O)c1nsc(C(=O)N(c2ccccc2F)C(C(=O)NCc2ccc(F)cc2)c2ccc(O)cc2)c1N (centres undefined) | 0% | -102* | -20% | -6% | u
COc1cccc(CNC(=O)CC2C(=O)NCCN2Cc2ccoc2)c1OC (centres undefined) | 20µM* | -11 | 12µM* | -8% | u
CCCCN(c1ccccc1)c1ncnc(N)c1[N+](=O)[O-] | -19% | -102* | 72% | 11% | 0%
O=C(NCC1CCCO1)c1cc(Br)c(Br)s1 (centres undefined) | 12% | 0 | 7% | x | -2%
CC/C(=N/NC(=O)c1ccc2c(c1)OCO2)c1ccccc1O | x | -98* | x | x | x
Cc1c(C)n(Cc2ccccc2)c2ccc(C(=O)NCCCN3CCOCC3)cc12 | -12% | -22 | 32% | -2% | -19%
COc1ccc(NC(=O)c2oc3ccccc3c2NC(=O)C23CC4CC(CC(C4)C2)C3)cc1 | -4% | -17 | x | x | x
Cc1ccc(OCC(=O)Nc2cc(Cl)ccc2-n2cncn2)c(C)c1 | x | 15 | x | x | x
CN1CCN(CCc2nc3cc(NC(=O)COc4ccccc4)ccc3n2C)CC1 | -19% | -9 | 429% | 1% | u
Cc1ccc(C(=O)OCc2cc(=O)n3c(C)csc3n2)s1 | 4% | 11 | -9% | x | -9%
CNc1nc(SCc2ccccc2Cl)nc2c1CCCC2 | 14% | -40 | 15µM* | 11% | 13µM*
Cc1c(Cl)cccc1Nc1nc(N)nc(CSc2ncccn2)n1 | -5% | -94* | u | -2% | x
Cc1ccc(NC(=O)C2Cc3ccccc3N2C(=O)c2ccccc2)cc1Cl (centres undefined) | 0% | -11 | x | x | x
O=C(NC(=S)NNS(=O)(=O)c1ccccc1)c1ccccc1[N+](=O)[O-] | 28µM* | -17 | 35% | 15% | 9%
COc1cc(-c2nnc(NC(=O)c3ccc(S(=O)(=O)N4CCOCC4)cc3)o2)cc(OC)c1OC | 2% | -2 | 14% | -5% | 20%
O=c1[nH]c2ccc(NS(=O)(=O)c3ccc(F)cc3)cc2s1 | 6% | 68 | x | x | x
Cc1ccc(NS(=O)(=O)c2ccc(C(=O)N3CC(C)OC(C)C3)cc2)cc1 (centres undefined) | 3% | -21 | 13µM* | x | u
